NADH enzymes = inhibitors of PK/LDH coupling enzymes, profiling panel, artefact control, biochemical, MLSMR library. coupled PK/LDH NADH assays, four targets. IC50, µM (series often up to 10 µM), for inactives: at the highest dose inhibition. hit rate 0.02% among 65,000;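 active means single-dose screening hits from any of four coupled enzyme assays that gave an IC50 when retested across doses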;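 further: the DPM-DC format reads NADH fluorescence rather than 340 nm absorbance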
Fluor 339 460 = intrinsic fluorescence of library compounds, ex339/em460 – biochemical, MLSMR library, data from DPM-DC assay, artefact control, profiling panel | compound autofluorescence, ex339/em460 nm, NADH buffer; active compounds read high; 1 = no-compound wells, NADH background | fluorescence fold increase at 10 µM | hit rate 5.5% among 65,000;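 active means at 10 µM, mean starting fluorescence two-fold or more over control wells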;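 further: signal is the first read of a kinetic run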
MK inhibit = S. pneumoniae MK inhibitors, primary screen, biochemical, PK/LDH-coupled NADH absorbance | mevalonate kinase [Streptococcus pneumoniae D39] | purified MK, PK/LDH-coupled NADH absorbance 340 nm | inhibition, % at 10 µM | hit rate 0.48% among 65,000;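 active means ranked among the strongest by inhibition in the single 10 µM screen, a fixed top-ranked set picked for dose follow-up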
PMK inhibit = S. pneumoniae PMK inhibitors, primary screen, biochemical, mevalonate pathway, pilot trial included | phosphomevalonate kinase (Streptococcus pneumoniae D39) | purified PMK, PK/LDH-coupled NADH absorbance 340 nm | inhibition, % at 10 µM | hit rate 0.49% among 65,000 | AID 539, 2006;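 active means top-ranked compounds by inhibition in the single 10 µM screen, taking a fixed number of the strongest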;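 further: 0% = full reaction with DMSO carrier and 100% = background rate without enzyme reaction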
Abs 340nm = compound light absorbance at 340 nm, profiling panel, artefact control, biochemical, MLSMR library, data from PS, PMK, MK assays; 65,000 tested, under 10 active; fold change at 10 µM; AID 708, 2007; compound absorbance at 340 nm, fold over control;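 active means at 10 µM dose, initial 340 nm absorbance at least 2 fold that of control wells; inactive means change under 2 fold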;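 further: initial absorbance extrapolated from kinetic A340 decline of NADH oxidation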
Spn DPM-DC inh = S. pneumoniae DPM-DC inhibitors, primary screen, biochemical, PK/LDH-coupled NADH fluorescence. calls only at 10 µM. hit rate 0.49% among 65,000. AID 556, 2006. diphosphomevalonate decarboxylase (Streptococcus pneumoniae D39). purified DPM-DC;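 active means the 320 compounds with the highest percent inhibition in the single-dose primary screen, excluding strongly autofluorescent ones, cut at about 32% in these data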;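 further: kinetic rate of NADH fluorescence loss reporting ADP formed by the decarboxylase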
Numbers without * were called inactive; i = inactive; . = no result given; + = active, no number. Rows were chosen to be rich in hits. Some 6.5% of all compounds tested hit in one or more screens of this group.

SMILES	NADH enzymes	Fluor 339 460	MK inhibit	PMK inhibit	Abs 340nm	Spn DPM-DC inh
CC(C)N(C(=O)COc1ccc(Br)cc1Cl)C(C)C	12%	1.1	6	5	1	i
CCOC(=O)C1CCN(S(=O)(=O)c2cccc(-c3csc(C)n3)c2)CC1	4%	1.1	11	11	0.98	i
CCOC(=O)N1CCN(c2c(-c3ccc(C)cc3)c(=O)c2=O)CC1	8%	1.1	6	17	1.1	i
O=C1CSc2ccc(C(=O)N3CCN(c4ccccn4)CC3)cc2N1	4%	1.1	2	10	1	i
COC(=O)C1C(=O)c2c(n[nH]c2C)CC1(C)C (stereo unspecified)	3%	1.1	5	1	1	i
Cc1cc2nc(-c3ccc(SCC(=O)N4CCN(C(=O)c5ccco5)CC4)nc3)[nH]c2cc1C	9%	4.4*	11	7	1.3	.
CCCCOCCCNC(=O)Cc1ccccc1OC	3%	1.1	6	2	1	i
CCOC(=O)c1c(SC)nc(SC)c2c1CCC2	4%	1.1	0	11	1	i
Cc1ccnc2nc(C(=O)N3CCN(S(=O)(=O)c4ccccc4)CC3)nn12	8%	1	5	19	0.97	i
COCCn1c(N)c(S(=O)(=O)c2cccs2)c2nc3ccccc3nc21	10%	3.9*	9	10	1.1	.
CCOC(=O)c1c(C)nc2ccccn12	6%	1.1	6	11	1	i
O=C(Nc1cc(=O)c2ccccc2o1)N1CCCCC1	4%	1.2	11	0	1.1	i
O=C1CCC(C(=O)N(Cc2ccco2)C2(C(=O)NC3CCCC3)CCCCC2)N1 (stereo unspecified)	5%	1.1	0	0	1	+
O=C(CSc1nnnn1-c1ccc(Cl)cc1)N1CCc2ccccc2C1	0%	1.1	0	0	1	i
COc1ccc(-c2nc(C#N)c(NCc3ccc(C)cc3)o2)cc1OC	1%	2.1*	1	0	1.1	.
Nc1cc(N)cc(-c2nc3ccccc3o2)c1	4%	1.2	6	7	1	i
Cc1cc(C)n(-c2ncnc3sc4c(c23)CCCC4)n1	5%	2.3*	0	16	1	i
CCCC1=C(C(=O)OCC)C(c2ccccc2OC)NC(=O)N1 (stereo unspecified)	0%	1.1	1	0	1	i
CCc1nc(C)cc(N)c1OCc1ccccc1	6%	1.1	11	8	1	i
c1cn2cc(-c3ccc4c(c3)OCO4)nc2s1	1%	1.1	2	0	1	i
O=C(C1CCN(S(=O)(=O)N2CCC3(CC2)OCCO3)CC1)N1CCc2ccccc2C1	7%	1.1	1	19	1.1	i
N#Cc1nc(-c2ccc(OCc3ccccc3)cc2)oc1N1CCC(C(N)=O)CC1	9%	4*	7	11	1.1	.
Cc1cc(N2CCC(C)CC2)n2nc(C)c(-c3ccccc3)c2n1	5%	2.4*	2	11	1	i
CCOC(=O)N1CCN(C(=O)CCc2c(C)nc3c(c(C)nn3-c3ccc(C)c(C)c3)c2C)CC1	11%	2.6*	7	13	0.98	+
CCc1ccccc1N(CC(=O)NCc1ccco1)C(=O)c1snc(C(N)=O)c1N	6%	3.3*	6	5	1.1	.
SMILES	NADH enzymes	Fluor 339 460	MK inhibit	PMK inhibit	Abs 340nm	Spn DPM-DC inh
Clc1ccc(-c2nnc3sc(-c4ccc(Br)o4)nn23)cc1	4%	2.2*	11	14	1	i
CCOC(=O)C1CCCN(Cc2cc(OC)c(O)c(OC)c2)C1 (stereo unspecified)	17%	1.1	50*	0	1.1	i
COCCNC(=O)c1cc2c(-c3ccccc3F)nn(C)c2s1	7%	2*	12	13	0.98	i
CCOC(=O)c1sc2nc(SCC(=O)NCc3ccco3)n(Cc3ccccc3)c(=O)c2c1C	5%	1.7	5	4	1	+
CCC(=O)N(Cc1ccco1)c1nc(-c2cc(OC)ccc2OC)cs1	4%	1	5	5	1	i
CCOC(=O)c1c(C)nn(Cc2cccc(Cl)c2)c1N	7%	1.1	0	21	0.98	i

Screening results deposited in PubChem by SRMLSC.
